{"source": "the supplement of paper PMC9694430", "data": [{"tested_on": "LOC_OS05G28520-cb001", "experiment": "thermal shift delta Tm vs DMSO control; higher = stronger stabilization (binding)", "conditions": "12.5 µM; protein concentration 2 µM", "procedure,_shortened": "(§1)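 Rice kinase domain constructs, made in E. coli and purified, were placed in 96-well plates at 2 μM in 19.5 μl of 100 mM potassium phosphate pH 7.5, 150 mM NaCl, 10% glycerol and 5 × SYPRO Orange, with compound in DMSO. A temperature ramp from 25°C to 95°C at 0.05°C/s was used for differential scanning fluorimetry. The melting temperature shift is a triplicate mean compared with DMSO-only protein, derived from Boltzmann fits.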", "units": {"thermal shift delta Tm": "°C"}, "values": [{"smiles": "O=C(c1ccc(Nc2nccc(-c3cc4ccccc4s3)n2)cc1)N1CCC(N2CCCC2)CC1", "note": "[IKK-16 (IKK Inhibitor VII)]", "thermal shift delta Tm": 1.89}, {"smiles": "Cc1cc(NC(=O)c2cccc(NC(=O)/C=C/CN(C)C)c2)ccc1Nc1nccc(-c2cccnc2)n1", "thermal shift delta Tm": 1.08}, {"smiles": "CC(C)[C@H](CO)Nc1nc(Nc2cccc(Cl)c2)c2ncn(C(C)C)c2n1", "note": "[Purvalanol A]", "thermal shift delta Tm": 1.68}, {"smiles": "C=CC(=O)Nc1cccc(Nc2nc(Nc3ccc(OCCOC)cc3)ncc2F)c1", "thermal shift delta Tm": 1.99}, {"smiles": "Cc1c(C(=O)Nc2ccc(Oc3ccnc4[nH]cc(-c5ccccc5)c34)c(F)c2)c(=O)n(-c2ccc(F)cc2)n1C", "thermal shift delta Tm": 0.13}, {"smiles": "COc1cc(Nc2ncc(F)c(Nc3ccc4c(n3)N(COP(=O)(O)O)C(=O)C(C)(C)O4)n2)cc(OC)c1OC", "note": "[Fostamatinib (R788)]", "thermal shift delta Tm": 0.41}, {"smiles": "CC(C)c1c2cc(-c3ccnc(NC4CCC(NC5CCOCC5)CC4)n3)ccc2nn1C", "note": "(centres undefined)", "thermal shift delta Tm": 0.56}, {"smiles": "Cc1nc2ccc(-n3ncc(C(=O)c4cc5ccccc5[nH]4)c3N)cc2[nH]1", "thermal shift delta Tm": 0.51}, {"smiles": "COc1cc2ncnc(Sc3nnc(C)s3)c2cc1OC", "thermal shift delta Tm": 0.25}, {"smiles": "CCOc1cn(-c2ccc(F)cc2C)nc1C(=O)Nc1ccc(Oc2ccnc3cc(OC)c(OC)cc23)c(F)c1", "thermal shift delta Tm": 0.31}, {"smiles": "COc1ccc([C@@H]2OC[C@H]3[C@@H]2CO[C@@H]3c2ccc(O[C@@H]3O[C@H](CO)[C@@H](O)[C@H](O)[C@H]3O)c(OC)c2)cc1OC", "note": "[Forsythin]", "thermal shift delta Tm": 0.25}]}, {"tested_on": "LOC_OS05G30820-cb001", "experiment": "thermal shift delta Tm vs DMSO control; higher = stronger stabilization (binding)", "conditions": "12.5 µM; protein concentration 2 µM", "procedure,_shortened": "as §1", "units": {"thermal shift delta Tm": "°C"}, "values": [{"smiles": "O=C1NC(=O)C(c2ccccc2[N+](=O)[O-])=C1Nc1ccc(O)c(Cl)c1", "thermal shift delta Tm": 0.7}, {"smiles": "CCOc1cc2ncc(C#N)c(Nc3ccc(OCc4ccccn4)c(Cl)c3)c2cc1NC(=O)/C=C/CN(C)C", "note": "[Neratinib (HKI-272)]", "thermal shift delta Tm": 0.56}, {"smiles": "CCCS(=O)(=O)Nc1ccc(F)c(C(=O)c2c[nH]c3ncc(-c4ccc(Cl)cc4)cc23)c1F", "note": "[Vemurafenib (PLX4032, RG7204)]", "thermal shift delta Tm": 0.58}, {"smiles": "Cc1cn(-c2cc(NC(=O)c3ccc(C)c(Nc4nccc(-c5cnccn5)n4)c3)cc(C(F)(F)F)c2)cn1", "note": "[Radotinib]", "thermal shift delta Tm": 0.41}, {"smiles": "OC(c1cc(-c2ccc(Cl)cc2)nc2ccccc12)C1CCCCN1", "note": "(centres undefined) [Vacquinol-1]", "thermal shift delta Tm": 0.43}, {"smiles": "Cc1cc(CS(=O)(=O)c2ccccc2)cc(OCc2ccc(CN3CCC[C@@H]3CO)cc2)c1", "thermal shift delta Tm": 0.38}, {"smiles": "Clc1ccc(Nc2nnc(Cc3ccncc3)c3ccccc23)cc1", "note": "[Vatalanib (PTK787) 2HCl]", "thermal shift delta Tm": 0.45}, {"smiles": "CN1CCN(c2ccc(Nc3cc(-c4cccc(-n5ccc6cc(C7CC7)cc(F)c6c5=O)c4CO)cn(C)c3=O)nc2)CC1", "thermal shift delta Tm": 0.63}, {"smiles": "O=C1NC(=O)[C@@H](c2cn3c4c(cccc24)CCC3)[C@@H]1c1c[nH]c2ccccc12", "note": "[Tivantinib (ARQ 197)]", "thermal shift delta Tm": 0.62}, {"smiles": "COc1cc(-c2cc(-c3ccc(N4CCNCC4)cc3)cnc2C)cc(OC)c1OC", "thermal shift delta Tm": 0.25}, {"smiles": "Cn1ncc(Cl)c1-c1cc(C(=O)N[C@H](CN)Cc2ccc(F)c(F)c2)oc1Cl", "thermal shift delta Tm": 0.24}, {"smiles": "C[C@H](Nc1ncnc2nc[nH]c12)c1cc2cccc(Cl)c2c(=O)n1-c1ccccc1", "note": "[Duvelisib (IPI-145, INK1197)]", "thermal shift delta Tm": 0.45}, {"smiles": "COc1cc2ncnc(Nc3ccc(F)c(Cl)c3)c2cc1OCCCN1CCOCC1", "note": "[Gefitinib (ZD1839)]", "thermal shift delta Tm": 0.41}, {"smiles": "C[C@@H](N)c1ccc(C(=O)Nc2ccnc3[nH]ccc23)cc1", "thermal shift delta Tm": 0.3}, {"smiles": "Cc1ccc(C(=O)Nc2cccc(C(F)(F)F)c2)cc1Nc1nc(-c2cccnc2)nc2c1cnn2C", "thermal shift delta Tm": 0.9}, {"smiles": "O=C1NC(=O)/C(=C/c2ccc3nccc(-c4ccncc4)c3c2)S1", "thermal shift delta Tm": 0.15}, {"smiles": "Oc1c2ccccc2c2c3c(cccc13)N=N2", "thermal shift delta Tm": 1.62}, {"smiles": "C=CC(=O)Nc1ccc2ncnc(Nc3cccc(Br)c3)c2c1", "thermal shift delta Tm": 0.56}, {"smiles": "COc1cc2nccc(Oc3ccc(NC(=O)NC4CC4)c(Cl)c3)c2cc1C(N)=O", "note": "[Lenvatinib (E7080)]", "thermal shift delta Tm": 0.7}, {"smiles": "CN1CCCN(C(=O)c2cccc(-c3ccc(/C=C4/C(=O)Nc5ccc(Cl)cc54)o3)c2)CC1", "thermal shift delta Tm": 0.63}, {"smiles": "CCc1cnn2c(NCc3ccc[n+]([O-])c3)cc(N3CCCC[C@H]3CCO)nc12", "thermal shift delta Tm": 0.37}, {"smiles": "O=C(Nc1ccc(OC(F)(F)F)cc1)c1sccc1NCc1ccnc2ccccc12", "thermal shift delta Tm": 0.65}, {"smiles": "CCOC(=O)c1cnc2ccc(-c3cncc(NS(=O)(=O)c4ccccc4)c3)cn12", "thermal shift delta Tm": 0.47}, {"smiles": "CCCNC(=O)Nc1ccc(Oc2ncnc3cc(OC)c(OC)cc23)cc1Cl", "thermal shift delta Tm": 0.49}, {"smiles": "Cc1cc(Nc2ncnc3ccc(-c4ccc(CNCCS(C)(=O)=O)o4)cc23)ccc1Oc1ccn2ncnc2c1", "note": "[HER2-Inhibitor-1]", "thermal shift delta Tm": 0.57}, {"smiles": "COc1cc2c(Oc3ccc(NC(=O)C4(C(=O)Nc5ccc(F)cc5)CC4)cc3F)ccnc2cc1OCCCN1CCOCC1", "thermal shift delta Tm": 0.55}, {"smiles": "Cn1cc(-c2ccc3c(c2)CCN3C(=O)Cc2cccc(C(F)(F)F)c2)c2c(N)ncnc21", "thermal shift delta Tm": 0.78}, {"smiles": "O=C(c1ccc(Nc2nccc(-c3cc4ccccc4s3)n2)cc1)N1CCC(N2CCCC2)CC1", "note": "[IKK-16 (IKK Inhibitor VII)]", "thermal shift delta Tm": 0.77}, {"smiles": "Cc1cc(NC(=O)c2cccc(NC(=O)/C=C/CN(C)C)c2)ccc1Nc1nccc(-c2cccnc2)n1", "thermal shift delta Tm": 0.57}, {"smiles": "CC(C)[C@H](CO)Nc1nc(Nc2cccc(Cl)c2)c2ncn(C(C)C)c2n1", "note": "[Purvalanol A]", "thermal shift delta Tm": 2.51}, {"smiles": "C=CC(=O)Nc1cccc(Nc2nc(Nc3ccc(OCCOC)cc3)ncc2F)c1", "thermal shift delta Tm": 1.06}, {"smiles": "Cc1c(C(=O)Nc2ccc(Oc3ccnc4[nH]cc(-c5ccccc5)c34)c(F)c2)c(=O)n(-c2ccc(F)cc2)n1C", "thermal shift delta Tm": 0.63}, {"smiles": "COc1cc(Nc2ncc(F)c(Nc3ccc4c(n3)N(COP(=O)(O)O)C(=O)C(C)(C)O4)n2)cc(OC)c1OC", "note": "[Fostamatinib (R788)]", "thermal shift delta Tm": 2.2}, {"smiles": "CC(C)c1c2cc(-c3ccnc(NC4CCC(NC5CCOCC5)CC4)n3)ccc2nn1C", "note": "(centres undefined)", "thermal shift delta Tm": 0.45}, {"smiles": "Cc1nc2ccc(-n3ncc(C(=O)c4cc5ccccc5[nH]4)c3N)cc2[nH]1", "thermal shift delta Tm": 0.59}, {"smiles": "COc1cc2ncnc(Sc3nnc(C)s3)c2cc1OC", "thermal shift delta Tm": 0.64}, {"smiles": "CCOc1cn(-c2ccc(F)cc2C)nc1C(=O)Nc1ccc(Oc2ccnc3cc(OC)c(OC)cc23)c(F)c1", "thermal shift delta Tm": 0.28}, {"smiles": "COc1ccc([C@@H]2OC[C@H]3[C@@H]2CO[C@@H]3c2ccc(O[C@@H]3O[C@H](CO)[C@@H](O)[C@H](O)[C@H]3O)c(OC)c2)cc1OC", "note": "[Forsythin]", "thermal shift delta Tm": -0.02}]}]}
